# Experimental data: the supplement of paper PMC8728848
# The sample as a whole holds a higher share of the strongest signals than the screen did.
# What was measured:
# Experiment in all cases: glycan array binding signal (z-score within array); higher = stronger binding
# Details in all cases: glycan notation: IUPAC condensed, linker removed
# [1] = target: Fuc(a1-2)Gal(b1-3)GalNAc(a1-3)[Fuc(a1-2)]Gal(b1-4)Glc
# Outline: (§1)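 Glycan array data were curated from 3228 arrays in the Consortium for Functional Glycomics database and kept only where the protein sequence was available. Glycan names were converted to IUPAC-condensed notation, and columns mapping to the same glycan were averaged. The binding signal is a within-array Z-score, averaged across arrays of the same protein sequence at different concentrations or buffers and across linkers. Negative Z-scores can be read as non-binding.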
# [2] = target: Fuc(a1-2)Gal(b1-4)[Fuc(a1-3)]GlcNAc(b1-3)Gal(b1-4)[Fuc(a1-3)]GlcNAc
# Outline: as §1
# [3] = target: Fuc(a1-2)Gal(b1-4)[Fuc(a1-3)]GlcNAc(b1-3)[Neu5Ac(a2-6)Gal(b1-4)GlcNAc(b1-6)]Gal(b1-4)Glc
# Outline: as §1
# [4] = target: Fuc(a1-2)[Gal(a1-3)]Gal(b1-4)GlcNAc(b1-6)GalNAc
# Outline: as §1
# [5] = target: Fuc(a1-2)[GalNAc(a1-3)]Gal(b1-3)GalNAc(a1-3)[Fuc(a1-2)]Gal(b1-4)GlcNAc
# Outline: as §1
# [6] = target: Fuc(a1-2)[GalNAc(a1-3)]Gal(b1-4)[Fuc(a1-3)]GlcNAc(b1-3)GalNAc
# Outline: as §1
# [7] = target: Fuc(a1-3)[Gal(b1-4)]GlcNAc(b1-2)Man(a1-3)[Fuc(a1-3)[Gal(b1-4)]GlcNAc(b1-2)Man(a1-6)]Man(b1-4)GlcNAc(b1-4)[Fuc(a1-6)]GlcNAc
# Outline: as §1
# Gal(a1-3)GalNAc = target: Gal(a1-3)GalNAc
# Outline: as §1
# [8] = target: Gal(a1-3)[Gal(a1-4)]Gal(b1-4)GlcNAc
# Outline: as §1
# Gal(a1-4)Gal(b1-4)Glc = target: Gal(a1-4)Gal(b1-4)Glc
# Outline: as §1
# [9] = target: Gal(b1-3)GalNAc(b1-4)Gal(b1-4)Glc
# Outline: as §1
# [10] = target: Gal(b1-3)GlcNAc(a1-3)Gal(b1-4)GlcNAc
# Outline: as §1
# Gal(b1-4)Gal = target: Gal(b1-4)Gal
# Outline: as §1
# [11] = target: Gal(b1-4)GalNAc(a1-3)[Fuc(a1-2)]Gal(b1-4)GlcNAc
# Outline: as §1
# [12] = target: Gal(b1-4)GlcNAc(b1-3)Gal(b1-4)GlcNAc(b1-3)Gal(b1-4)GlcNAc(b1-2)Man(a1-3)[Gal(b1-4)GlcNAc(b1-3)Gal(b1-4)GlcNAc(b1-3)Gal(b1-4)GlcNAc(b1-2)Man(a1-6)]Man(b1-4)GlcNAc(b1-4)[Fuc(a1-6)]GlcNAc
# Outline: as §1
# Gal(b1-6)Gal = target: Gal(b1-6)Gal
# Outline: as §1
# Gal3S6S(b1-4)GlcNAc6S = target: Gal3S6S(b1-4)GlcNAc6S
# Outline: as §1
# Gal6S(b1-4)Glc = target: Gal6S(b1-4)Glc
# Outline: as §1
# [13] = target: GalNAc(b1-3)Gal(a1-4)Gal(b1-4)GlcNAc
# Outline: as §1
# GalNAc(b1-4)GlcNAc = target: GalNAc(b1-4)GlcNAc
# Outline: as §1
# GalNAc4S6S(b1-4)GlcNAc = target: GalNAc4S6S(b1-4)GlcNAc
# Outline: as §1
# GalNAc6S(b1-4)GlcNAc = target: GalNAc6S(b1-4)GlcNAc
# Outline: as §1
# GlcA(b1-3)Gal = target: GlcA(b1-3)Gal
# Outline: as §1
# [14] = target: GlcNAc(a1-4)Gal(b1-3)GlcNAc
# Outline: as §1
# [15] = target: GlcNAc(a1-4)Gal(b1-4)GlcNAc(b1-3)Gal(b1-4)Glc
# Outline: as §1
# [16] = target: GlcNAc(b1-2)Gal(b1-3)GalNAc
# Outline: as §1
# [17] = target: GlcNAc(b1-2)[GlcNAc(b1-4)]Man(a1-3)[GlcNAc(b1-4)][GlcNAc(b1-2)Man(a1-6)]Man(b1-4)GlcNAc(b1-4)GlcNAc
# Outline: as §1
# [18] = target: GlcNAc(b1-3)Gal(b1-4)GlcNAc(b1-2)[GlcNAc(b1-3)Gal(b1-4)GlcNAc(b1-6)]Man(a1-6)[GlcNAc(b1-3)Gal(b1-4)GlcNAc(b1-2)Man(a1-3)]Man(b1-4)GlcNAc(b1-4)GlcNAc
# Outline: as §1
# [19] = target: GlcNAc(b1-3)Gal(b1-4)GlcNAc(b1-3)Gal(b1-4)GlcNAc(b1-2)[GlcNAc(b1-3)Gal(b1-4)GlcNAc(b1-3)Gal(b1-4)GlcNAc(b1-6)]Man(a1-6)[GlcNAc(b1-3)Gal(b1-4)GlcNAc(b1-3)Gal(b1-4)GlcNAc(b1-2)Man(a1-3)]Man(b1-4)GlcNAc(b1-4)[Fuc(a1-6)]GlcNAc
# Outline: as §1
# [20] = target: GlcNAc(b1-3)Gal(b1-4)GlcNAc(b1-3)Gal(b1-4)GlcNAc(b1-3)Gal(b1-4)GlcNAc(b1-3)Gal(b1-4)GlcNAc(b1-2)[GlcNAc(b1-3)Gal(b1-4)GlcNAc(b1-3)Gal(b1-4)GlcNAc(b1-3)Gal(b1-4)GlcNAc(b1-3)Gal(b1-4)GlcNAc(b1-6)]Man(a1-6)[GlcNAc(b1-3)Gal(b1-4)GlcNAc(b1-3)Gal(b1-4)GlcNAc(b1-3)Gal(b1-4)GlcNAc(b1-3)Gal(b1-4)GlcNAc(b1-2)Man(a1-3)]Man(b1-4)GlcNAc(b1-4)[Fuc(a1-6)]GlcNAc
# Outline: as §1
binder,measurement,setting,value
"AT5G17240(42) (Arabidopsis thaliana), Q6NQJ8 (protein) MDLEHQTMETFLRWAAEIGISDSIDSSRFRDSCLGHSLSVSDFPDAGGRGLGAARELKKGELVLKVPRKALMTTESIIAKDLKLSDAVNLHNSLSSTQILSVCLLYEMSKEKKSFWYPYLFHIPRDYDLLATFGNFEKQALQVEDAVWATEKATAKCQSEWKEAGSLMKELELKPKFRSFQAWLWASATISSRTLHVPWDSAGCLCPVGDLFNYDAPGDYSNTPQGPESANNVEEAGLVVETHSERLTDGGFEEDVNAYCLYARRNYQLGEQVLLCYGTYTNLELLEHYGFMLEENSNDKVFIPLETSLFSLASSWPKDSLYIHQDGKLSFALISTLRLWLIPQSQRDKSVMRLVYAGSQISVKNEILVMKWMSEKCGSVLRDLPTSVTEDTVLLHNIDKLQDPELRLEQKETEAFGSEVRAFLDANCLWDVTVLSGKPIEFSRKTSRMLSKWRWSVQWRLSYKRTLADCISYCNEKMNNLLGTQDRLRDL",glycan array binding signal (z-score),[1],0.123
same,glycan array binding signal (z-score),[2],0.458
same,glycan array binding signal (z-score),[3],-0.37
same,glycan array binding signal (z-score),[4],-0.375
same,glycan array binding signal (z-score),[5],-0.276
same,glycan array binding signal (z-score),[6],6.64
same,glycan array binding signal (z-score),[7],0.044
same,glycan array binding signal (z-score),Gal(a1-3)GalNAc,1.94
same,glycan array binding signal (z-score),[8],8.82
same,glycan array binding signal (z-score),Gal(a1-4)Gal(b1-4)Glc,4.63
same,glycan array binding signal (z-score),[9],1.23
same,glycan array binding signal (z-score),[10],-0.028
same,glycan array binding signal (z-score),Gal(b1-4)Gal,0.335
same,glycan array binding signal (z-score),[11],-0.444
same,glycan array binding signal (z-score),[12],-0.845
same,glycan array binding signal (z-score),Gal(b1-6)Gal,-0.362
same,glycan array binding signal (z-score),Gal3S6S(b1-4)GlcNAc6S,1.61
same,glycan array binding signal (z-score),Gal6S(b1-4)Glc,-0.21
same,glycan array binding signal (z-score),[13],3.08
same,glycan array binding signal (z-score),GalNAc(b1-4)GlcNAc,8.25
same,glycan array binding signal (z-score),GalNAc4S6S(b1-4)GlcNAc,1.39
same,glycan array binding signal (z-score),GalNAc6S(b1-4)GlcNAc,-0.134
same,glycan array binding signal (z-score),GlcA(b1-3)Gal,-0.785
same,glycan array binding signal (z-score),[14],-0.54
same,glycan array binding signal (z-score),[15],-0.607
same,glycan array binding signal (z-score),[16],-0.394
same,glycan array binding signal (z-score),[17],-0.434
same,glycan array binding signal (z-score),[18],2.56
same,glycan array binding signal (z-score),[19],1.12
same,glycan array binding signal (z-score),[20],1.33
